sEH inhibitor – soluble epoxide hydrolase inhibitors, primary screen, biochemical, human sEH. AID 707, 2007. recombinant human sEH enzymatic activity assay. Bifunctional epoxide hydrolase 2 (Homo sapiens), P34913. 0.34% of 91,000 active. inhibition, % at 2 µM; in the data active means inhibition above about 80%
Target sequence (P34913 whole entry, looked up): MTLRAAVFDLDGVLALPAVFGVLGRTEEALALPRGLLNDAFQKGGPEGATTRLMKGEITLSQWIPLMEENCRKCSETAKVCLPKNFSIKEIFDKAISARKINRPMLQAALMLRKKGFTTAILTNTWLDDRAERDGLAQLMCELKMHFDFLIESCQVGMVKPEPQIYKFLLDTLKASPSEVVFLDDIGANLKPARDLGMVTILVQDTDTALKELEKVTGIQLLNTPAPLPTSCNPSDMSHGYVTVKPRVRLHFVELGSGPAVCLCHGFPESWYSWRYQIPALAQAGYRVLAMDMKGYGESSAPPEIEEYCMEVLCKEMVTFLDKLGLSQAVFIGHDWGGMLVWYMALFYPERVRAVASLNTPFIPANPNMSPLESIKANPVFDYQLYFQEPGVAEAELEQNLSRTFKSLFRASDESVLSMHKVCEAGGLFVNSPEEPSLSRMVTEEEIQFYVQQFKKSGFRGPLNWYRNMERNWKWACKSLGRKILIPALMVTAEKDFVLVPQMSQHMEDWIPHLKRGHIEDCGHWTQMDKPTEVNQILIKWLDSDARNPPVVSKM
LYP inh 2 – PTPN22 phosphatase inhibitors, primary screen, biochemical, DiFMUP fluorescence, 2 µM | recombinant LYP catalytic domain | 0.21% of 96,000 active | Tyrosine-protein phosphatase non-receptor type 22 (Homo sapiens), Q9Y2R2 | AID 640, 2007 | inhibition, % at 2 µM;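 active means inhibition at 2 µM at or above a set limit, the screen mean plus 3 SD, cut at about 24% in these data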;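 further: 0% = DMSO with enzyme and 100% = enzyme fully blocked by orthovanadate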
Measles CPE – compounds protecting cells from measles virus cytopathic effect, primary screen, measles RdRp inhibitor project, single point, MLSMR library, absorbance | Measles virus-infected cells, CPE protection | protection (pct of control), % at 4 µM | 1.5% of 140,000 active | AID 841, 2007; in the data active means protection mostly above about 24%, no sharp cut-off; inactive means mostly below about 26%
LYP act – LYP phosphatase activators, primary screen, biochemical, DiFMUP fluorescence, 2 µM; Tyrosine-protein phosphatase non-receptor type 22 (Homo sapiens), Q9Y2R2; recombinant LYP; 0 = plate median, 100 = signal doubled; activation, % at 2 µM; 0.11% of 96,000 active;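 active means activation at 2 µM above a set limit, the mean plus 5 SD, cut at about 37% in these data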
sEH act – soluble epoxide hydrolase activators, primary screen, biochemical, human sEH; Bifunctional epoxide hydrolase 2 (Homo sapiens), P34913; 0.04% of 91,000 active; activation, % at 2 µM; purified human sEH enzymatic activity, activator screen; AID 717, 2007; in the data active means activation above about 37%
* marks the source's active call; other numbers are inactive results; x = no result shown. Shown are actives, neighbours in structure and some others; about 1.7% of the full set was active somewhere.

SMILES	sEH inhibitor	LYP inh 2	Measles CPE	LYP act	sEH act
CC1=C(C)CC(C(=O)c2ccccc2)C(C(=O)O)C1 (stereo unspecified)	-9.2	2.8	47.7*	-4.3	6.8
Cc1[nH]c2ccccc2c1C(=O)CSc1ccccc1	x	x	22.4	x	x
Cc1cc(C)c2nc(C(F)(F)F)nc(NCCCN3CCOCC3)c2c1	-14.8	4.0	5.0	-2.0	15.2
CCOC(=O)c1[nH]c(=O)[nH]c1CSc1nc(C)cc(C)n1	-3.8	-12.0	13.3	11.3	5.6
Cc1cc(Nc2ccccc2)n(C(=O)c2ccc(Cl)cc2)n1	2.0	-1.8	43.6*	2.3	1.5
CCOC(=O)c1ccccc1NS(=O)(=O)c1ccccc1F	-3.6	-19.6	33.4*	18.9	3.1
CC(C)C[C@H](NC(=O)OC(C)(C)C)c1n[nH]c(=S)n1N	x	x	19.0	x	x
CCOc1ccc(C(=O)NCC(c2cccs2)N(C)C)cc1OCC (stereo unspecified)	x	x	16.2	x	x
C[C@]1(C(=O)NCc2cc(F)cc(C(F)(F)F)c2)C=C[C@@H](Cc2ccccc2)N1C(=O)c1ccccc1	x	x	6.8	x	x
Cc1ccc(NC(=O)COC(=O)C(CC(C)C)N2C(=O)C3CC=CCC3C2=O)c(C)c1 (stereo unspecified)	x	x	2.3	x	x
CCCC1=C(C(=O)OCC)C(c2ccc(OC)c(CSc3ccccn3)c2)C(C#N)=C(N)O1 (stereo unspecified)	x	x	21.9	x	x
Cc1cc(N2CCN(c3nc(N4CCOCC4)nc4ccccc34)CC2)c2ccccc2n1	-13.7	-40.8	x	39.0*	11.6
O=C(Nc1ccccc1OC(=O)c1ccc(Cl)cc1)c1ccc(Cl)cc1	x	x	79.4*	x	x
CC(C)C(C(=O)O)N1C(=O)/C(=C/c2cccn2C)SC1=S (stereo unspecified)	x	x	9.1	x	x
N#Cc1ccc(-n2nccc2-c2cnc3n(c2=O)CCS3)cc1	-4.9	9.9	40.5*	-9.0	3.1
CCOC(=O)NC(NCCc1ccccc1)(C(F)(F)F)C(F)(F)F	-9.7	-1.0	1.3	2.7	12.8
O=C(COC(=O)c1cccc(S(=O)(=O)N2CCc3ccccc32)c1)Nc1ccc(Cl)cn1	x	x	35.4*	x	x
CCOC(=O)CCNC(=O)Nc1ccc2nc(C)n(Cc3ccc(Cl)cc3)c(=O)c2c1	10.6	1.8	38.3*	-2.5	-10.6
CC(C)(C)NC(=O)CN(C(=O)CSc1nnc(COc2ccccc2)o1)c1cccc(F)c1	-7.1	5.3	30.6*	-3.2	8.1
Fc1ccc(NC(=S)NC23CN4CN(CN(C4)C2)C3)cc1	x	x	17.1	x	x
CCOC(=O)c1ccc(S(=O)(=O)Nc2cc(C(C)(C)C)no2)cc1	-8.9	-12.4	39.9*	8.9	7.2
CCOC(=O)Nc1sc(C)c(C)c1C(N)=O	x	x	14.1	x	x
COC(=O)C(CCSC)NC(=O)C(NC(=O)C1CCC(C)CC1)C(C)C (stereo unspecified)	x	-7.2	0.5	4.4	x
N#Cc1c2c(c[nH]c1=O)CCN2Cc1ccccc1	-3.3	1.9	43.8*	-3.1	7.4
CC/C(=N\NC(=O)c1cc(C)nc2ccccc12)c1ccc(C)s1	x	x	10.7	x	x
SMILES	sEH inhibitor	LYP inh 2	Measles CPE	LYP act	sEH act
O=C(COC(=O)CCS(=O)(=O)c1ccc(Cl)cc1)NCCc1ccc(Cl)cc1Cl	x	x	9.3	x	x
Cc1nn(-c2ccccc2)c(Cl)c1/C=N/Nc1ccc(S(=O)(=O)Nc2ccccc2C(=O)O)cc1[N+](=O)[O-]	-2.8	24.3*	4.8	-22.3	5.7
CC(OC(=O)c1cc(S(=O)(=O)N(C)c2ccccc2)ccc1Cl)C(=O)Nc1ccc2c(c1)OCCO2 (stereo unspecified)	x	x	10.2	x	x
O=C1CC(c2ccc(Br)cc2)NC(c2ccc(Br)cc2)C1c1ccccc1 (stereo unspecified)	x	x	53.0*	x	x
COC(=O)Cc1ccc(NC(=S)N2CCN(c3ccc(OC)cc3)CC2)cc1	x	x	34.1*	x	x
Cc1ccc(C(=O)NCc2ccccc2)cc1Br	x	x	4.4	x	x
CCOC(=O)C1=NN(c2cccc(Cl)c2)C2=NC(C)=C(C(=O)OC)C(c3cccs3)N12 (stereo unspecified)	3.6	-8.4	13.7	2.5	-0.4
Cc1ccc(/C=C/C(=O)Nc2nnc(C)s2)o1	x	x	20.1*	x	x
C=CCNC(=O)C1CCN(c2nc(C)cc(-c3ccccc3)n2)CC1	13.8	7.2	2.2	-7.0	-10.7
C=CCn1c(SCC(=O)N2CC(=O)Nc3ccccc32)nc2scc(-c3ccccc3)c2c1=O	8.7	16.4	80.7*	-14.7	-10.1
Cc1cc(C)nc(NS(=O)(=O)c2ccc(N/C=C/C(=O)c3ccc(Cl)c(Cl)c3)cc2)n1	x	x	44.5*	x	x
CN(C)S(=O)(=O)Nc1ccc(Br)cc1F	-8.3	-5.1	4.9	-0.1	7.9
CC1=C(C(N)=O)C(c2ccc(Cl)cc2Cl)n2ncnc2N1 (stereo unspecified)	8.4	-4.8	7.4	4.0	-7.7
CS(=O)(=O)Nc1ccccc1C(=O)O	x	x	51.0*	x	x
COc1ccc(-c2nnn(CC(=O)N(Cc3ccccc3Cl)C(C(=O)NCC3CCCO3)c3ccco3)n2)cc1OC (stereo unspecified)	7.6	12.1	5.9	-10.7	-5.4
Cc1cc(SC(C)C(=O)Nc2ncc(Cl)cc2Cl)nc2ccccc12 (stereo unspecified)	x	x	26.3*	x	x
CCCC(=O)OCCn1c(Br)nc2c1c(=O)[nH]c(=O)n2C	-15.6	-5.0	34.8*	8.5	17.5
CC(C)[C@H](NS(=O)(=O)c1ccc2c(c1)OCCO2)C(=O)OCC(=O)Nc1cc(Cl)ccc1Cl	x	x	11.5	x	x
CCCc1cc(=O)oc2cc(C)cc(O)c12	-8.9	-3.7	26.1	0.9	11.1
COc1cc(NC(=O)Cc2cccs2)cc(OC)c1	8.3	6.5	33.9*	-7.3	-3.7
C=CCn1c(=N)n(CC(=O)c2ccc(Br)s2)c2ccccc21	x	x	6.2	x	x
CC1CCCN(S(=O)(=O)c2ccc(C(=O)Nc3nnc(-c4ccccc4Cl)o3)cc2)C1 (stereo unspecified)	82.5*	8.8	2.1	-10.0	-82.5
O=C(c1ccc(S(=O)(=O)N2CCCC2)cc1)N1CCCc2ccccc21	4.0	3.6	35.5*	-6.5	-2.8
O=c1oc2ccccc2c2c1ncn2C1CCCCC1	-14.1	1.0	38.1*	-3.8	13.9
O=C(Nc1ccc2c(c1)OCO2)c1ccncc1	-19.1	-6.2	26.3*	3.9	20.6
SMILES	sEH inhibitor	LYP inh 2	Measles CPE	LYP act	sEH act
COc1ccc(CCn2c(N)c(C(=O)NCc3ccco3)c3nc4ccccc4nc32)cc1	x	x	2.0	x	x
Cc1ccc(NS(=O)(=O)c2ccc3c(c2)oc(=O)n3C)cc1F	2.4	1.0	45.5*	-1.5	-3.1
CCCCC(=O)Nc1ccc(C(=O)N2CCC(C(=O)OCC)CC2)cc1	-3.9	13.2	14.2	-11.6	4.0
O=C1CC(N2CCCCC2)C(=O)N1c1ccccc1 (stereo unspecified)	-6.4	-3.7	23.3	4.2	12.6
CCN(CC)C(=S)SCC(=O)NC12CC3CC(CC(C3)C1)C2	x	x	1.7	x	x
CCOC1(C(F)(F)F)NC(=O)N(Cc2ccc(OC)cc2)C1=O (stereo unspecified)	-3.4	-5.2	34.1*	6.5	5.0
CC1CCN(c2nc(-c3ccccc3O)nc3ccccc23)CC1	2.6	-5.7	38.1*	5.5	-2.7

Screening data (PubChem)
